In PubChem BioAssay AID463173 (ICCB-Longwood Screening Facility, Harvard Medical School, 2010):
About 4,300 (8.3%) of roughly 52,000 compounds were called active. The sample as a whole holds a higher share of actives than the screen did. Values without a mark were called inactive. Rule as the data show it: active = survival mostly below about 52% (no sharp cut-off); inactive = mostly above about 56%.

What follows are molecules tested on DeltatarO mutant (assay: growth inhibition of S. aureus wild type versus tarO mutant, primary screen, teichoic acid synthesis inhibitors, RN4220, OD600 (AID 463173)). Conditions: OD600, 18 h, active compounds read low, screened at 18.75 µg/mL (by protocol).

Row | SMILES | survival
1 | O=C(CSc1ncc2c(n1)-c1ccccc1N(Cc1ccc(F)cc1)S2(=O)=O)NCCc1ccccc1 | 94%
2 | CC1(C)C(=O)N(CC(=O)Nc2ccc(Cl)cc2)c2ccccc21 | 83%
3 | CCC(=O)N1CCc2cc(Br)cc(S(=O)(=O)N3CCC(C(=O)Nc4ccc(OC)cc4)CC3)c21 | 8% (active)
4 | Cc1ccc(NC(=O)Cn2c(=O)ccc3cc(S(=O)(=O)N4CCC(C)CC4)ccc32)cc1C | 71%
5 | CCC1CN(C(=O)NCc2ccccc2)c2cc(C)ccc2O1 (stereo not given) | 51%
6 | Cn1c(=O)c(C(=O)NCCN2CCNCC2)c(O)c2ccccc21 | 68%
7 | CNc1ccc(-c2nc(-c3ccccn3)no2)cc1[N+](=O)[O-] | 52%
8 | CCc1ccc(-c2nc3cc(NC(=O)c4ccc(C)c(C)c4)ccc3o2)cc1 | 151%
9 | O=C(Nc1cccc(C(F)(F)F)c1)c1cccc(C(=O)Nc2cccc(C(F)(F)F)c2)c1 | 84%
10 | COc1cccc(N2CCN(C(=O)Cn3c(-c4cccs4)cc4ccccc43)CC2)c1 | 104%
11 | O=C(COc1ccc(Cl)cc1)Nc1ccc(-c2nc3ccccc3s2)c(O)c1 | 68%
12 | Cc1ccccc1OCc1ccc(-c2nc(C#N)c(NCc3cccnc3)o2)o1 | 43% (active)
13 | CCc1nnc(NC(=O)c2ccc(S(=O)(=O)N3CCc4ccccc4C3)cc2)s1 | 83%
14 | CCOc1ccc(C(=O)Nc2cc(-c3nc4ccccc4s3)ccc2OC)cc1 | 187%
15 | CC(C)CCn1c(=O)c2sccc2n2c(CCCC(=O)NC(C)c3ccccc3)nnc12 (stereo not given) | 88%
16 | CCc1ccc(-c2nc(CN3CCC(C(=O)NCCc4ccc(Cl)cc4)CC3)c(C)o2)cc1 | 77%
17 | COc1cc(NC(=O)c2cccc3c2C(=O)N(C2CCCCC2)C3)cc(OC)c1OC | 53%
18 | COc1ccccc1-c1noc(-c2ccc(NCCc3ccccc3)c([N+](=O)[O-])c2)n1 | 37% (active)
19 | COc1ccc(OCC(=O)N2CCc3ccccc3C2)cc1 | 80%
20 | Cc1cc(C)c(NC(=O)c2cc(C)nc3c2c(C)nn3-c2cccc(F)c2)c(C)c1 | 94%
21 | CCOC(=O)c1ccc(NC(=O)CCCc2nc(-c3cc(OC)c(OC)c(OC)c3)no2)cc1 | 44% (active)
22 | Cc1cc(C)cc(NC(=O)CSc2nnc(COc3ccccc3Cl)o2)c1 | 12% (active)
23 | O=C(c1ccccc1Cl)N(Cc1ccco1)c1ccccn1 | 55%

Row | SMILES | survival
24 | COC(=O)c1ccc(NC(=O)CCc2c(C)nn(-c3ccc(N4CCOCC4)nn3)c2C)cc1 | 78%
25 | CCC(=O)OCCN1C(=O)c2ccccc2C1=O | 91%
26 | COc1cccc(Cn2c(=O)n(Cc3ccco3)c(=O)c3oc4ccccc4c32)c1 | 66%
27 | Cc1ccc(-c2nc(S(=O)(=O)c3ccc(F)cc3)c(N3CCN(c4ccccc4)CC3)o2)cc1 | 72%
28 | Cc1ccc(Cn2nnc3c(=O)[nH]c(C4CCN(S(=O)(=O)/C=C/c5ccccc5)CC4)nc32)cc1 | 89%
29 | O=S(=O)(NCc1ccccc1Cl)c1ccc(-c2cnc(C3CC3)o2)cc1 | 101%
30 | O=C(COCc1cc(-c2ccc3c(c2)OCO3)on1)NCc1ccccc1Cl | 70%
31 | Cc1nn(CC(=O)Nc2cc(F)ccc2F)c(=O)c2cccn12 | 94%
32 | CCOc1ccccc1NC(=O)c1ccc2c(Cl)c3c(nc2c1)CCC3 | 82%
33 | Cc1ccc(C)c(S(=O)(=O)c2cnc(SCC(=O)Nc3ccc(F)cc3F)[nH]c2=O)c1 | 43% (active)
34 | COc1ccc(N2CCN(c3ncnc4c3cnn4C)CC2)cc1 | 75%
35 | COc1cc2nc(NCCC(C)C)n3nc(-c4ccccc4)nc3c2cc1OC | 49%
36 | CC(C)Cc1nn2c(=O)cc(COC(=O)c3cccc(NS(C)(=O)=O)c3)nc2s1 | 82%
37 | CCC(=O)N1CCN(C(=O)CC)C1c1ccccc1 | 93%
38 | CCOc1ccc(-n2cc(-c3ccccc3)c3c(N4CCC(C)CC4)ncnc32)cc1 | 90%
39 | COCCn1c(C)cc(O)c(C(c2ccccc2Cl)N2CCN(c3ccccc3)CC2)c1=O (stereo not given) | 87%
40 | Cc1ccccc1Nc1c(-c2ccc(N3CCOCC3)cc2)nc2ccc(Br)cn12 | 74%
41 | Cc1ccc(NC(=O)CSc2n[nH]c(-c3ccc(F)cc3)n2)cc1F | 128%
42 | Cn1c(Nc2ccc(Cl)cc2)cc(=O)n(C)c1=O | 93%
43 | CCOc1ccc(-c2nnc(SCC(=O)Nc3cccc(C#N)c3)o2)cc1 | 48% (active)
44 | Cc1ccc(OCC(=O)Nc2nnc(S(=O)(=O)N3CCc4ccccc43)s2)cc1 | 13% (active)
45 | COc1cccc(-n2c(=O)c3c(C)c(C)sc3n(CC(=O)NCc3ccccc3)c2=O)c1 | 102%
46 | Cc1ccc(NC(=O)NCCc2c(C)nn(C)c2C)c(Cl)c1 | 72%

Row | SMILES | survival
47 | COc1ccc(-n2ccnc(NCc3ccccc3Cl)c2=O)cc1OC | 81%
48 | COc1ccc(C2CC(=O)c3cc(-c4nc(-c5ccc(Cl)cc5)cs4)c(=O)[nH]c3C2)cc1OC (stereo not given) | 59%
49 | COC(=O)c1ccc(CSc2nc3c(c(=O)[nH]2)CCC3)cc1 | 85%
50 | Cc1c[n+](CC(=O)c2ccccc2)c(C)cn1 | 101%
51 | CC(C)(C)C1CCc2onc(C(=O)Nc3sc4c(c3C#N)CCCC4)c2C1 (stereo not given) | 105%
52 | O=C(CCCn1c(=O)[nH]c2ccc(Br)cc2c1=O)N1CCN(c2cccc(Cl)c2)CC1 | 48% (active)
53 | COc1ccc(C)cc1Nc1cc(C)nc(C)n1 | 66%
54 | Cc1ccc(Cn2c(=O)n(CC3CCC(C(=O)N4CCOCC4)CC3)c(=O)c3sccc32)cc1 (stereo not given) | 75%
55 | CCOC(=O)N1CCN(Cc2nc3cc(NC(=O)CC)ccc3n2C(C)C)CC1 | 100%
56 | Cc1ccc(C)c(CNC(=O)c2ccc3c(c2)nc2n3CCC(C)C2)c1 (stereo not given) | 91%
57 | Cc1cc(Nc2cc(Cl)ccc2C)n2nc(-c3ccccc3)nc2n1 | 49%
58 | Cc1ccc(-c2nc(CS(=O)CC(=O)N3CCN(c4ccc(Cl)cc4)CC3)c(C)o2)cc1 (stereo not given) | 80%
59 | Cc1ccc(-c2csc(=Nc3ccccc3)n2Cc2ccc3c(c2)OCO3)cc1C | 112%
60 | CC(=O)Nc1nc(SCc2ccccc2Cl)n[nH]1 | 91%
61 | Cn1c(CNC(=O)CSc2n[nH]c(-c3ccccc3Cl)n2)nc2ccccc21 | 75%
62 | COc1cc(NC(=O)c2cc(-c3ccc(Cl)c(Cl)c3)on2)cc(OC)c1OC | 111%
63 | CN1CCN(C(CNC(=O)c2ccccc2)c2ccc3c(c2)OCO3)CC1 (stereo not given) | 76%
64 | CCC(=O)N1CCc2cc(Br)cc(S(=O)(=O)NCc3ccccc3)c21 | 66%
65 | CC(=O)c1c(C)n(-c2cccc(C)c2)c2ccc(OC(=O)COc3ccccc3)cc12 | 70%
66 | CN1C(=O)Cc2cc(S(=O)(=O)CCC(=O)Nc3ccccc3)ccc21 | 83%
67 | COc1ccc(C)cc1NC(=O)COc1cc(=O)n(C)c2ccccc12 | 90%
68 | Cc1ccc(CCNC(=O)c2nn(C)c3c2CSc2ccccc2-3)cc1 | 82%
69 | CCc1ccc(OCCCn2c(-c3ccc(Cl)cc3)nc3ccccc3c2=O)cc1 | 44% (active)

Row | SMILES | survival
70 | O=C(Nc1ccc(F)c(Cl)c1)C1CCN(c2ncccn2)CC1 | 63%
71 | CCCCSc1ncnc2c1sc1nc(N3CCOCC3)c3c(c12)CCCC3 | 77%
72 | CCn1c(C(=O)Nc2ccc(C)cc2C)cc2sc(Cl)cc21 | 58%
73 | CC(C)NC(=O)N1[C@H](c2cccs2)[C@@H](C)C(=O)[C@@H](C)[C@@H]1c1cccs1 | 51%
74 | COc1cccc(C(=O)N2CC(C)OC(C)C2)c1 (stereo not given) | 65%
75 | CCOc1cc(C2c3c(-c4ccccc4O)n[nH]c3C(=O)N2CCc2ccccc2)ccc1O (stereo not given) | 29% (active)
76 | O=C(Cn1c(CC(=O)N2CCCC2)nc2ccccc21)NCc1ccccc1 | 64% (active)
77 | COc1ccc(NC(=O)CCS(=O)(=O)c2nc(-c3ccc4c(c3)OCO4)cc(C(F)(F)F)n2)cc1 | 103%
78 | COc1ccc(OC)c(NC(=O)CCNS(=O)(=O)c2cccc3nsnc23)c1 | 49%
79 | CCc1ccc(CN(Cc2ccco2)c2cnc(S(C)(=O)=O)nc2C(=O)Nc2c(C)cccc2C)cc1 | 36% (active)
80 | CCCOc1ccc(C2c3c(-c4ccccc4O)n[nH]c3C(=O)N2Cc2cccnc2)cc1 (stereo not given) | 3% (active)
81 | CC(C)(C)OC(=O)N1CC2C(C1)C2NC(=O)c1nsc(Cl)c1Cl (stereo not given) | 82%
82 | O=C1CSC2(C(=O)N(Cc3ccccc3F)c3ccccc32)N1c1cccc(C(F)(F)F)c1 (stereo not given) | 87%
83 | CN(C)c1ccc(Nc2ncnc3sc4c(c23)CCCC4)cc1 | 106%
84 | O=C(Nc1cc(C(F)(F)F)ccc1Cl)c1cnn(-c2ccccc2)c1-n1cccc1 | 0% (active)
85 | Cn1c(SCC(N)=O)nc2c([nH]c3ccccc32)c1=O | 88%
86 | C=CCN=C1SCC(=O)N1S(=O)(=O)c1ccc(C)cc1 | 60% (active)
87 | FC(F)(F)c1cccc(Nc2nc3nonc3nc2Nc2ccc(Cl)cc2)c1 | -16% (active)
88 | O=C(NCc1ccccc1Cl)c1ccc(Cn2c(SCc3ccccc3)nc3cccnc32)cc1 | 72%
89 | O=S(=O)(Nc1ccc(-c2ccc(N3CCCC3)nn2)cc1)c1ccccc1Cl | 66%
90 | O=C(CSc1nccn1Cc1ccccc1)Nc1nc2ccccc2s1 | 117%
